Where a name gives a salt, the structure may show the parent alone.
These molecules were tested on HCC1937 (assay: relative cell viability, compound alone, vs DMSO (fraction of DMSO control); higher = less growth inhibition). Details: 72 h.
Work on `CCC(=O)O[C@]1(C(=O)CCl)[C@@H](C)C[C@H]2[C@@H]3C[C@H](F)C4=CC(=O)C=C[C@]4(C)[C@@]3(F)[C@@H](O)C[C@@]21C` [Halobetasol Propionate] yielded a relative cell viability of 1.12. In the case of `CC(C)(Oc1ccc(C2CC2(Cl)Cl)cc1)C(=O)O` (centres undefined) [Ciprofibrate], the relative cell viability was 1.15. `COc1ccc(-c2coc3cc(OC)ccc3c2=O)cc1` [4',7-Dimethoxyisoflavone] gave a relative cell viability of 0.486. For `C[C@H](CCC(=O)O)[C@H]1CC[C@H]2[C@@H]3C[C@H](O)[C@@H]4C[C@H](O)CC[C@]4(C)[C@H]3CC[C@]12C` [Hyodeoxycholic acid], the relative cell viability was 0.929. In the case of `CCCCCCCCCCOc1ccc(C(=O)Nc2cc(C(=O)NCCCC)ccc2SC)cc1`, the relative cell viability was 1.02.

Each molecule was assayed on MDA-MB-231 in the same assay as above. Details: 72 h.
For `CC(C)(C)NC(=O)[C@H]1CC[C@H]2[C@@H]3CC[C@H]4NC(=O)C=C[C@]4(C)[C@H]3CC[C@]12C` [Finasteride], the relative cell viability was 0.934. `O=C(c1ccc(NS(=O)(=O)c2cccc3cccnc23)cc1)N1CCN(CC2CC2)CC1` [Mitapivat] showed a relative cell viability of 0.935. For `COc1cccc(CNc2ccc(S(=O)(=O)Nc3nc4ccccc4s3)cc2)c1O`, the relative cell viability was 0.975. `O=C(Nc1ccc(C(O)(C(F)(F)F)C(F)(F)F)cc1)c1ccc(C(F)(F)F)cc1` gave a relative cell viability of 0.631. `Cc1cccc(Nc2cc(Cl)nc(SCC(=O)O)n2)c1C` [Pirinixic Acid] gave a relative cell viability of 0.88. Molecule `O=C(O)CCCc1cc2cc(Cl)ccc2n1S(=O)(=O)c1ccc2ncsc2c1` [Lanifibranor] has a relative cell viability of 1.07. With `CC(c1cc2ccccc2s1)N(O)C(N)=O` (centres undefined) [Zileuton] the relative cell viability was 0.906. For `Oc1ccc(/C=C/c2cc(O)cc(O)c2)cc1` [Resveratrol], the relative cell viability was 0.755. In the case of `CC(C)=CCC[C@](C)(O)[C@H]1CC[C@]2(C)[C@@H]1[C@H](O)C[C@@H]1[C@@]3(C)CC[C@H](O)C(C)(C)[C@@H]3[C@@H](O)C[C@]12C` [(20S)-Protopanaxatriol], the relative cell viability was 1. For `Fc1ccc(-c2c3cccc(C(F)(F)F)c3nn2Cc2ccc(F)cc2Cl)cc1`, the relative cell viability was 0.816. For `N=C(N)NC(=N)NCCc1ccccc1` [Phenformin hydrochloride], the relative cell viability was 0.868. In the case of `COc1cc(N2CCN(C)CC2)ccc1Nc1ncc2c(n1)N(C1CCC1)C(=O)N(c1c(C)cccc1C)C2`, the relative cell viability was 0.767. With `O=S(=O)(Nc1ccc(C(O)(C(F)(F)F)C(F)(F)F)cc1)c1cccs1` the relative cell viability was 1.03. For `Nn1nnc2ccccc21` [1-Aminobenzotriazole], the relative cell viability was 0.937. `CS(=O)(=O)c1ccc(-c2nnc(/C=C/c3nnc(-c4ccc(C#N)cc4)o3)n2-c2ccccc2Cl)nc1` was tested, and the relative cell viability was 0.851. With `O=C(O)c1cc(F)c2nc(N3[C@@H]4CC[C@H]3C[C@@H](OCc3c(-c5ccccc5OC(F)(F)F)noc3C3CC3)C4)sc2c1` [Tropifexor] the relative cell viability was 0.971. Work on `Nc1cccc(S(=O)(=O)N2CCCN(S(=O)(=O)c3ccc4c(c3)OCCO4)CC2)c1` yielded a relative cell viability of 1.01. `C[C@H](CCCC(C)(C)O)[C@H]1CC[C@H]2[C@@H]3CC=C4C[C@@H](O)CC[C@]4(C)[C@H]3CC[C@]12C` [25-Hydroxycholesterol] was tested, and the relative cell viability was 0.89. With `CCOC(=O)c1c(NC(=O)CN2CCN(C(=O)c3ccco3)CC2)sc2c1CCC2` the relative cell viability was 0.967. In the case of `CN(C)C(=O)Nc1cccc(-c2ccc(N(C)C)cc2)c1` [Atglistatin], the relative cell viability was 0.83. With `O=C(CCCCc1ccc2c(c1)OCO2)N1CCCCC1` the relative cell viability was 0.838. With `CCC(=O)Nc1cccc(Oc2nc(Nc3ccc(N4CCN(C)CC4)cc3OC)ncc2Cl)c1` the relative cell viability was 0.559. For `N#Cc1c(O)c2c(-c3ccc(-c4ccccc4O)cc3)csc2[nH]c1=O`, the relative cell viability was 0.907. For `COc1cc(F)c(C(C)C)cc1-c1ccc(C(F)(F)F)cc1CN1C(=O)O[C@H](c2cc(C(F)(F)F)cc(C(F)(F)F)c2)[C@@H]1C` [Anacetrapib], the relative cell viability was 0.877. Molecule `OC[C@H]1O[C@@H](Oc2cc(O)cc(/C=C/c3ccc(O)cc3)c2)[C@H](O)[C@@H](O)[C@@H]1O` [Polydatin] has a relative cell viability of 0.871. `O=C1c2cc(CO)cc(O)c2C(=O)c2c(O[C@@H]3O[C@H](CO)[C@@H](O)[C@H](O)[C@H]3O)cccc21` [Aloe-emodin-8-O-beta-D-glucopyranoside] gave a relative cell viability of 0.783. `CCCCCCCCCCCCCCOc1ccc(C(=O)OCC(=O)N(C)CC(=O)OCC)o1` [Olumacostat Glasaretil] showed a relative cell viability of 0.863. In the case of `CCCCCCCCCCCCCCCC(=O)NCCO` [Palmidrol], the relative cell viability was 1.13. `CCN(CC)CCCC(C)Nc1c2ccc(Cl)cc2nc2ccc(OC)cc12` (centres undefined) [Quinacrine dihydrochloride] gave a relative cell viability of 0.306.

From the supplement of paper PMC9492666
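Also: viability read out with the CCK-8 kit in 96-well plates, screening a set of 303 compounds acting on lipid metabolism targets.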
